# Sampled rows, rich in hits. Any-hit rate of the full collection: about 2.8%.
# PI5P4K alpha inh: inhibitors of human PI5P4K alpha. PI5P4Kalpha enzyme, ADP-Glo luminescence, 60 min; hits give low values. hit rate 1.2% among 330,000. P48426. max response, %; active means max response of -50% or lower; inconclusive means between -30% and -50%; inactive means -30% or higher; further: value at the top dose of about 77 µM; on the % scale 0 is the no-effect control and ±100 the full control effect
#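 Human PI5P4Kalpha with substrate in 0.038 M HEPES pH 7.4, 0.28 mM EGTA, 0.1% CHAPS, 5% DMSO; reaction started with 5 microM ATP (final), 60 min at room temperature. ADP formed read by ADP-Glo luminescence.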
# Pol iota inh: DNA polymerase iota (human) inhibition; Q9UNA4; Pol iota fluorescent replication assay, 10 min; Potency, µM (highest dose often 115 µM), without a hit: top-dose activity, negative = inhibition, hits mostly inhibitors; hit rate 1% among 390,000; further: potency means the concentration at half of the fitted maximal effect
#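 Fluorescent replication assay read twice, at 0 min and 10 min after adding 50 nM (final) substrate. Enzyme (10 nM) and compounds were first incubated 15 min at room temperature; enzyme-free buffer wells were negative controls.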
# POLB inh: blocks human DNA polymerase beta activity | Potency, µM (titrated, usually from 114 µM), for the others: at the top dose activity change, negative = inhibition, usual class: inhibitors | hit rate 1.3% among 340,000 | P06746 | Pol beta primer extension/strand displacement, fluorescence kinetic; further: potency means the concentration at half of the fitted maximal effect; on the % scale 0 is the no-effect control and ±100 the full control effect
#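 Kinetic readout of DNA synthesis with strand displacement by Pol beta. Compound and 10 nM enzyme sit 15 min at room temperature; 50 nM substrate starts the reaction, read immediately and at 10 min.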
# Pol eta inh: blocks human DNA polymerase eta activity. recombinant Pol eta, fluorescent DNA replication assay. Potency, µM (doses to about 114 µM), for the others: top-dose activity change, negative = inhibition, hits mostly inhibitors. hit rate 1.2% among 390,000; further: potency means the concentration at half of the fitted maximal effect; on the % scale 0 is the no-effect control and ±100 the full control effect
#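 Pol eta (10 nM) was preincubated with compounds for 15 min at room temperature, after which fluorescent replication substrate (50 nM final) was added to start the reaction. Fluorescence was read kinetically at 0 and 10 min.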
# Pol kappa inh: inhibitors of human DNA polymerase kappa; Q9UBT6; AID 588579; Potency, µM (top dose mostly 107 µM), for inactives: at the top dose activity, negative = inhibition, most hits filed as inhibitors; purified Pol kappa, fluorescent DNA synthesis assay, 10 min; hit rate 0.53% among 400,000; further: potency means the concentration at half of the fitted maximal effect; on the % scale 0 is the no-effect control and ±100 the full control effect
#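 Readout: fluorescence, taken kinetically at 0 and 10 min. Conditions: 10 nM Pol kappa, 15 min RT compound preincubation, 50 nM substrate final. Controls: enzyme-free buffer wells.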
# FEN1 inhibitor: human FEN1 inhibition; P39748; Recombinant FEN1 flap cleavage, fluorescence, 15 min; Potency, µM (top dose mostly 114 µM), without a hit: top-dose activity change, negative = inhibition, usual class: inhibitors; hit rate 0.35% among 390,000; further: potency means the concentration at half of the fitted maximal effect; on the % scale 0 is the no-effect control and ±100 the full control effect; nearly all actives have a fitted effect of over 65% in size
# Target sequence (P39748 whole entry, looked up): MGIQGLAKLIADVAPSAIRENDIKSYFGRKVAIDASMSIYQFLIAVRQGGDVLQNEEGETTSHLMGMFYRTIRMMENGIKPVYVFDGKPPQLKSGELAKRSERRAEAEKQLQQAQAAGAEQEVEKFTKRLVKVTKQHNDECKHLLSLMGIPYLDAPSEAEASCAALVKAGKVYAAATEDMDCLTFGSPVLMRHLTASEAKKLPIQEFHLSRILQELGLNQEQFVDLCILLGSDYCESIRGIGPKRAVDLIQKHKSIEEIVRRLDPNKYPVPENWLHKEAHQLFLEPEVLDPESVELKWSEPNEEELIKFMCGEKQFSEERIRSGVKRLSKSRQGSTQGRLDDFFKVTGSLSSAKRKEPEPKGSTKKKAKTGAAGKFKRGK
#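 Read-out was taken twice, immediately and after 15 min, following addition of 50 nM substrate to 10 nM FEN1 that had sat with test compound for 15 min at room temperature. Curves came from a four-parameter Hill model.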
# Starred values were filed as active, the others as inactive; ? = inconclusive; / = not tested or not shown; [ ] = remark or other dose. Unless noted, the call rests on the fitted dose curve; in most records, active means well fitted curve in the direction sought with a large enough effect; inconclusive means small, poorly fitted or top-dose-only effect, or another doubt; inactive means no such curve, though single readings can be large; an effect the other way counts as inactive or inconclusive.
SMILES,PI5P4K alpha inh,Pol iota inh,POLB inh,Pol eta inh,Pol kappa inh,FEN1 inhibitor
CC=CCn1c(SCc2ccccc2)nc2c1c(=O)[nH]c(=O)n2C,-58*,/,/,/,/,/
CN(C)c1ccc(C(=C2C=CC(=[N+](C)C)C=C2)c2c(O)c(S(=O)(=O)[O-])cc3cc(S(=O)(=O)O)ccc23)cc1,/,?,/,/,8.9µM*,45µM*
CSc1cccc(NC(=O)/C=C/c2ccco2)c1,-58*,?,32µM*,79µM*,?,-18%
O=C(CSc1nc(=O)n2cc(Cl)ccc2n1)Nc1ccc2c(c1)OCO2,?,?,/,20µM*,-42%,?
Cc1nnc(SCC(=O)NCc2ccccc2F)c2nn(-c3ccc(Cl)cc3)c(C)c12,/,71µM*,?,?,-1%[60.1 µM],-7%
CCOc1cc2c(C#N)c(N(CC)CC)nc(N)c2c(N)n1,3,10µM*,/,-16%,-5%,7%
O=C(COC(=O)c1ccc(=O)[nH]c1)Nc1cccc(S(=O)(=O)N2CCOCC2)c1,2,19%,14%,8%,-6%,-13%
O=C1OC(c2ccc3ccccc3c2O)(c2ccc3ccccc3c2O)c2ccccc21,-79*,?,/,25µM*,?,?
O=C1c2c(O)cc(O)cc2O[C@H](c2ccc(O)cc2)[C@H]1O,-17,-15%,/,-12%,8%,10%
Cc1ccc(CCNC(=O)c2cc3cc4cc(C)ccc4nc3s2)cc1,/,30%,?,-10%,3%[60.1 µM],4%
Cc1cc(=O)cc2oc3cc(N)c(-c4c(C)cc(O)cc4O)c(C)c3nc1-2,/,/,/,/,4.5µM*,/
C(=C\n1nnc2ccccc21)/c1ccc[nH]1,-77*,?,/,50µM*,25µM*,?
Cc1cc(SCC(=O)Nc2nsc(-c3ccc(C(C)(C)C)cc3)n2)nc2ccccc12,/,27%,20%,-12%,-4%,-6%
COc1ccc(CCNC(=O)CCc2cn(Cc3ccccc3Cl)c3ccccc23)c(OC)c1,/,11%,2%,-22%,-3%,-12%
O=C(N/N=C/c1cccnc1)c1ccc(NC(=O)c2cccc(Cl)c2)cc1,-3,?,8.9µM*,?,-14%,-16%
O=C(O)c1ccc2c(ccc3nn(-c4ccc(/C=C/c5ccc(-n6nc7ccc8cc(C(=O)O)ccc8c7n6)cc5[S+](=O)([O-])[O-])c([S+](=O)([O-])[O-])c4)nc32)c1,/,?,/,/,1.8µM*,3.2µM*
COc1ccc(C2=NCCn3nc4cc(C(F)(F)F)ccc4c32)cc1,19,?,/,-19%,7%,-3%
O=C(CC1Nc2cccc3cccc(c23)NC1=O)Nc1ccccc1 (centres undefined),?,51%,3%,-18%,-9%,2%
CC1(C)CC(=O)C2=C(C1)NC(=S)C(C#N)C21CCCCC1 (centres undefined),-62*,32%,31%,-12%,4%,15%
CC1(C)C(CSc2nc3ccccc3[nH]2)C1(Cl)Cl (centres undefined),1,13%,6%,-12%,-8%,-19%
CCOc1ccccc1C1C(C#N)=C(N)Oc2n[nH]c(CC)c21 (centres undefined),/,5%,37%,-11%,-5%,-20%
C[C@@H]1CN([C@H](C)CO)C(=O)CCCn2nncc2CO[C@@H]1CN(C)S(=O)(=O)c1ccc2c(c1)OCCCO2,-2,/,/,-6%,/,/
O=C1S/C(=C\c2cccs2)C(=O)N1c1ccc(O)cc1,1,1%,?,-21%,-10%,-2%
CC(=O)c1ccc(S(=O)(=O)Nc2ccc(-c3ccc(N4CCCCC4)nn3)cc2)cc1,/,?,?,79µM*,-15%[60.1 µM],-1%
CCOC(=O)c1c(NC(C)=O)sc2c(O)cccc12,2,28%,-2%,-14%,-7%,4%
SMILES,PI5P4K alpha inh,Pol iota inh,POLB inh,Pol eta inh,Pol kappa inh,FEN1 inhibitor
COc1ccc(/C=C2\SC(=S)N(CCCC(=O)Nc3ccccc3C(=O)O)C2=O)cc1OC,-64*,?,-1%,89µM*,3%,-19%
CCOc1ccc(N(CC(=O)Nc2nccs2)S(=O)(=O)c2c(C)[nH]c(=O)[nH]c2=O)cc1,-3,-5%,20%,3%,-28%,-7%
CCOc1ccc(C(=O)NN2C(=S)NC(C)(C)C=C2C)cc1,3,6%[58.9 µM],32%,-3%,-14%,-3%
CCN(CC)CCCC(C)Nc1cc(/C=C/c2ccccc2Cl)nc2cc(Cl)ccc12 (centres undefined),/,71µM*,/,/,2%[19.4 µM],-26%
O=c1cc(O)n(C2CCCCCC2)c(=O)[nH]1,-20,?,27%,-4%,11%,5%
COc1cc([C@H]2c3cc4c(cc3[C@@H](O)[C@@H]3COC(=O)[C@H]23)OCO4)cc(OC)c1OC,/,/,/,/,-4%[12 µM],/
COc1cc(/C=C2\SC(=S)N(C(C(=O)O)c3ccccc3)C2=O)ccc1O (centres undefined),-19,28µM*,?,?,-35%,-26%
COc1ccccc1NC(=O)Nc1ccnn1C1CCN(C(=O)c2ccccn2)CC1,-4,25%,19%,?,7%,-2%
COC(=O)C1=C(C)N(C)C(=O)NC1c1c(OC)ccc2ccccc12 (centres undefined),14,76%,21%,-13%,6%,-1%
O=c1c(-c2cccs2)nc2cncnc2n1Cc1ccccc1,/,/,/,/,0%[60.1 µM],/
Cc1nc2ccn(Cc3cccs3)c(=O)c2cc1C(=O)NCc1ccc(Br)cc1,/,?,-12%,-2%,-1%,-17%
CN(/N=C/c1ccc(-c2ccc([N+](=O)[O-])cc2)o1)c1ccccc1,10,40%,23%,-9%,-6%,5%
CC(=O)Nc1ccc(C(=O)Nc2cccc(S(=O)(=O)N(C)c3ccccc3)c2)cc1,-1,-14%,/,-18%,-6%,4%
COc1cc(OC)cc(-c2nc3nc(C)c(CCC(=O)Nc4ccc(Cl)cc4)c(C)n3n2)c1,/,1%,-2%,-13%,-23%,-8%
Cc1cc(C)nc(NC(=O)Cc2cccs2)n1,-5,0%,?,-6%,-4%,0%
O=C(Nc1ccc([N+](=O)[O-])cc1)Nc1cnccn1,2,11%,40µM*,-9%,-7%,-18%
O=C(CSc1nccc(=O)[nH]1)N1c2ccccc2CCc2ccccc21,/,71µM*,-12%,-7%,-3%,-8%
CN(C)CCNC(=O)C(=O)Nc1cc2c3c(c1)CCN3C(=O)CC2,-1,40µM*,31%,4%,?,-17%
Cc1ccc(NC(=O)c2ccc(Cl)c(N3C(=O)C=CC3=O)c2)cc1,-68*,2%,1%,-3%,-10%,-6%
Cc1coc2c1C(=O)C(=O)c1c-2ccc2c1CCCC2(C)C,-52*,?,22µM*,89µM*,?,?
Cc1c(C(=O)N2CCN(c3ncccn3)CC2)oc2ccc(F)cc12,0,10%,/,-19%,-9%,-12%

# High-throughput results from PubChem.
